# ± gives the standard deviation of the averaged measurements. About 6,200 targets were measured; listed, in parts, are those with the largest changes and a random draw of the rest.
# Legend:
# Experiment in all cases: NP40-soluble protein abundance relative to vehicle (solubility fold change) (ratio); higher = more soluble protein in presence of AMP-PNP
# A0A087WXD1|Q96T83 = biological target: T1, A0A087WXD1|Q96T83 (UniProt Q96T83)
# T1 sequence (whole entry): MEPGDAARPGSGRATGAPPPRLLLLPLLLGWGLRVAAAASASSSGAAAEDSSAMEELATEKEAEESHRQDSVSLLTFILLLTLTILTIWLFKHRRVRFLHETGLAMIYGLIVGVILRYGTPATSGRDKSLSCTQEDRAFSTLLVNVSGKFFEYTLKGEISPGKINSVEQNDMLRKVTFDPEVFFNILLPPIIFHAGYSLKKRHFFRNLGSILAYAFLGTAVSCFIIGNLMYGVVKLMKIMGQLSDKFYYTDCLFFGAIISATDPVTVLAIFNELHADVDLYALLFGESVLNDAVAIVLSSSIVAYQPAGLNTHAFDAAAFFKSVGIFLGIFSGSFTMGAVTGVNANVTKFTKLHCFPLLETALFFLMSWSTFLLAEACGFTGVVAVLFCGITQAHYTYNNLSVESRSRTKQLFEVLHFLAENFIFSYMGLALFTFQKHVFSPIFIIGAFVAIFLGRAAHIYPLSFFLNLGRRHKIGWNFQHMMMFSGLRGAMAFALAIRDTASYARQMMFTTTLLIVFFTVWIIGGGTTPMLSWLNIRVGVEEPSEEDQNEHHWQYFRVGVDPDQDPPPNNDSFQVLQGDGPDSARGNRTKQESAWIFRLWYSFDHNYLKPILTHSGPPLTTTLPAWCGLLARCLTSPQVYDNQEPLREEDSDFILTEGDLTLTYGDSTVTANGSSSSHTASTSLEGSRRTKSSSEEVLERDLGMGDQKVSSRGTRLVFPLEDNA
# Procedure, shortened: (§1)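 Across three independent experiments, values are fold changes against the detergent-processed vehicle for each replicate, based on vsn-normalised intensities. The samples were Jurkat crude lysate treated with eight concentrations (0.1 to 10 mM) for 10 min at room temperature and then 3 min at 37 °C. Lysate was solubilised with 0.8% NP40 and benzonase, ultracentrifuged, and the supernatant analysed by TMT-labelled LC-MS/MS.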
# [1] = biological target: A0A087WY00|F8W6H6|Q9Y4I1|Q9Y4I1-2|G3V394|Q9Y4I1-3 (UniProt Q9Y4I1)
# Procedure, shortened: as §1
# A0A087WYG2|E9PFH7|Q9UPT6 = biological target: T2, A0A087WYG2|E9PFH7|Q9UPT6 (UniProt Q9UPT6)
# T2 sequence (whole entry): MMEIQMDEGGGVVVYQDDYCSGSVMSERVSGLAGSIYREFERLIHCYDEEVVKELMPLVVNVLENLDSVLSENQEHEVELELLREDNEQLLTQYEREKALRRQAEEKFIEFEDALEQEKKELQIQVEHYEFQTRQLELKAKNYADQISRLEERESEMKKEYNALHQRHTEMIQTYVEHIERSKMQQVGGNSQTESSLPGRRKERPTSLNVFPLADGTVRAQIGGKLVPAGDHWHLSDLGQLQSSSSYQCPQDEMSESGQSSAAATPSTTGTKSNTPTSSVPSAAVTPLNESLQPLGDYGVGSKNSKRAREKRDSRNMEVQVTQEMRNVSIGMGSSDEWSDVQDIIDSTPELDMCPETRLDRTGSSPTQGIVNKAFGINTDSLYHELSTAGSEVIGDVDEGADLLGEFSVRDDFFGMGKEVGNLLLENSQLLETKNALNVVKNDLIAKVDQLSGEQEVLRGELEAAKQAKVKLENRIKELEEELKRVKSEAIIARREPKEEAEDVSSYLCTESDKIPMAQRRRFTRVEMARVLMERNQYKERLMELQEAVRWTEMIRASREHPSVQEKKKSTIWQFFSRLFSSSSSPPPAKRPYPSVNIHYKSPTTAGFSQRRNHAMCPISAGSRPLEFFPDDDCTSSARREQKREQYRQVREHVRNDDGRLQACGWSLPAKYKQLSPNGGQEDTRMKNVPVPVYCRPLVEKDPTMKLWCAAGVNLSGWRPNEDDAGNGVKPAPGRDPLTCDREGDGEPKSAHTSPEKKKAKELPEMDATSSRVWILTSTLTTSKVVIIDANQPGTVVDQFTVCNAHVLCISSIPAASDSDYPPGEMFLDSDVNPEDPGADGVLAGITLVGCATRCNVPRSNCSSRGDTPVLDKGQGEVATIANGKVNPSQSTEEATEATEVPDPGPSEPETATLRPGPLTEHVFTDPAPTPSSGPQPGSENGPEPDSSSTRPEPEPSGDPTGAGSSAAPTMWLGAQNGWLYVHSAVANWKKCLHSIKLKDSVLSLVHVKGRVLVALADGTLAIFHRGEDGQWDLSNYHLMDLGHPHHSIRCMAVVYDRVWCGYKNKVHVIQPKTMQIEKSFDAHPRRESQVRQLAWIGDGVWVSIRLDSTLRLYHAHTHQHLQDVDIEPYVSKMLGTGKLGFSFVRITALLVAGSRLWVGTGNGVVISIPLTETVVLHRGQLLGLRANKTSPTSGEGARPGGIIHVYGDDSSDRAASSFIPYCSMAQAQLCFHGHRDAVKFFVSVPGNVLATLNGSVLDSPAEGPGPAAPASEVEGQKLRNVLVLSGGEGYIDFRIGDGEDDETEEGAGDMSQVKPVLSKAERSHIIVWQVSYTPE
# Procedure, shortened: as §1
# A0A087WYN9|Q7Z478 = biological target: T3, A0A087WYN9|Q7Z478 (UniProt Q7Z478)
# T3 sequence (whole entry): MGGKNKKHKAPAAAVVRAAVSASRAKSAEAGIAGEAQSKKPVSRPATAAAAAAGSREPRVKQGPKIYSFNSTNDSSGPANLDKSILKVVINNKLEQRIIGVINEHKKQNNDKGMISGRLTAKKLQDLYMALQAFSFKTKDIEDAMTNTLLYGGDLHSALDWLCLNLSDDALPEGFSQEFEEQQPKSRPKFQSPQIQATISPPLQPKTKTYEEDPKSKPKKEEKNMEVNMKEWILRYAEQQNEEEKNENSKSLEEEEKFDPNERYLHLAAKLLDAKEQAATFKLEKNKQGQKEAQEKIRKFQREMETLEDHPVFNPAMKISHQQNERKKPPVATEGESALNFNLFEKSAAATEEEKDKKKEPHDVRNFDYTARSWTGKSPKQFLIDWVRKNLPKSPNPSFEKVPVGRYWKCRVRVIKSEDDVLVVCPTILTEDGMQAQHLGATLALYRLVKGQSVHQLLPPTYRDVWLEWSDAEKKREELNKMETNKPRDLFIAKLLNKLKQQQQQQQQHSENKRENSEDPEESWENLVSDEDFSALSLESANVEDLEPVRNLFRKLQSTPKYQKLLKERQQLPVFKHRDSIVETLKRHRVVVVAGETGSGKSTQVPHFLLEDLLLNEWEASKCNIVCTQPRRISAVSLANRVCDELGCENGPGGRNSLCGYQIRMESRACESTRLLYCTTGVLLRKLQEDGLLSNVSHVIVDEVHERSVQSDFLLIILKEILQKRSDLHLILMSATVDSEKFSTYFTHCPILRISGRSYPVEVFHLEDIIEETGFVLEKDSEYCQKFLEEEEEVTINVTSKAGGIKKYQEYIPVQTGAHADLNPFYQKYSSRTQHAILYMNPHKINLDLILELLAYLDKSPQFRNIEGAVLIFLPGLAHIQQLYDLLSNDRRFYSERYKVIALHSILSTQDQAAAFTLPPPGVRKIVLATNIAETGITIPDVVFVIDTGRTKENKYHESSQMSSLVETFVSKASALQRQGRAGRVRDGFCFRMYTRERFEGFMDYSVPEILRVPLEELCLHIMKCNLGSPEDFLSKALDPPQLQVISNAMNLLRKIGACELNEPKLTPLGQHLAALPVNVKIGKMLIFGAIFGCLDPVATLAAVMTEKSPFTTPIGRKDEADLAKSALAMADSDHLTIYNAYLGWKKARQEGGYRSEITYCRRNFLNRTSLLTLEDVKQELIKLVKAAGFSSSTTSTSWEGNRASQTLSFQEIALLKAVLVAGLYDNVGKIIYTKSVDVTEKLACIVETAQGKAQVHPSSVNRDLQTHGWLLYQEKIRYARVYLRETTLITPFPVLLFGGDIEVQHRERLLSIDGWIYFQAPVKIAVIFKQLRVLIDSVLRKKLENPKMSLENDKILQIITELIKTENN
# Procedure, shortened: as §1
# A0A087WZ62 = test system: A0A087WZ62
# Procedure, shortened: as §1
# Sequence of A0A087WY00|F8W6H6|Q9Y4I1|Q9Y4I1-2|G3V394|Q9Y4I1-3 (Q9Y4I1 whole entry, one chain of several): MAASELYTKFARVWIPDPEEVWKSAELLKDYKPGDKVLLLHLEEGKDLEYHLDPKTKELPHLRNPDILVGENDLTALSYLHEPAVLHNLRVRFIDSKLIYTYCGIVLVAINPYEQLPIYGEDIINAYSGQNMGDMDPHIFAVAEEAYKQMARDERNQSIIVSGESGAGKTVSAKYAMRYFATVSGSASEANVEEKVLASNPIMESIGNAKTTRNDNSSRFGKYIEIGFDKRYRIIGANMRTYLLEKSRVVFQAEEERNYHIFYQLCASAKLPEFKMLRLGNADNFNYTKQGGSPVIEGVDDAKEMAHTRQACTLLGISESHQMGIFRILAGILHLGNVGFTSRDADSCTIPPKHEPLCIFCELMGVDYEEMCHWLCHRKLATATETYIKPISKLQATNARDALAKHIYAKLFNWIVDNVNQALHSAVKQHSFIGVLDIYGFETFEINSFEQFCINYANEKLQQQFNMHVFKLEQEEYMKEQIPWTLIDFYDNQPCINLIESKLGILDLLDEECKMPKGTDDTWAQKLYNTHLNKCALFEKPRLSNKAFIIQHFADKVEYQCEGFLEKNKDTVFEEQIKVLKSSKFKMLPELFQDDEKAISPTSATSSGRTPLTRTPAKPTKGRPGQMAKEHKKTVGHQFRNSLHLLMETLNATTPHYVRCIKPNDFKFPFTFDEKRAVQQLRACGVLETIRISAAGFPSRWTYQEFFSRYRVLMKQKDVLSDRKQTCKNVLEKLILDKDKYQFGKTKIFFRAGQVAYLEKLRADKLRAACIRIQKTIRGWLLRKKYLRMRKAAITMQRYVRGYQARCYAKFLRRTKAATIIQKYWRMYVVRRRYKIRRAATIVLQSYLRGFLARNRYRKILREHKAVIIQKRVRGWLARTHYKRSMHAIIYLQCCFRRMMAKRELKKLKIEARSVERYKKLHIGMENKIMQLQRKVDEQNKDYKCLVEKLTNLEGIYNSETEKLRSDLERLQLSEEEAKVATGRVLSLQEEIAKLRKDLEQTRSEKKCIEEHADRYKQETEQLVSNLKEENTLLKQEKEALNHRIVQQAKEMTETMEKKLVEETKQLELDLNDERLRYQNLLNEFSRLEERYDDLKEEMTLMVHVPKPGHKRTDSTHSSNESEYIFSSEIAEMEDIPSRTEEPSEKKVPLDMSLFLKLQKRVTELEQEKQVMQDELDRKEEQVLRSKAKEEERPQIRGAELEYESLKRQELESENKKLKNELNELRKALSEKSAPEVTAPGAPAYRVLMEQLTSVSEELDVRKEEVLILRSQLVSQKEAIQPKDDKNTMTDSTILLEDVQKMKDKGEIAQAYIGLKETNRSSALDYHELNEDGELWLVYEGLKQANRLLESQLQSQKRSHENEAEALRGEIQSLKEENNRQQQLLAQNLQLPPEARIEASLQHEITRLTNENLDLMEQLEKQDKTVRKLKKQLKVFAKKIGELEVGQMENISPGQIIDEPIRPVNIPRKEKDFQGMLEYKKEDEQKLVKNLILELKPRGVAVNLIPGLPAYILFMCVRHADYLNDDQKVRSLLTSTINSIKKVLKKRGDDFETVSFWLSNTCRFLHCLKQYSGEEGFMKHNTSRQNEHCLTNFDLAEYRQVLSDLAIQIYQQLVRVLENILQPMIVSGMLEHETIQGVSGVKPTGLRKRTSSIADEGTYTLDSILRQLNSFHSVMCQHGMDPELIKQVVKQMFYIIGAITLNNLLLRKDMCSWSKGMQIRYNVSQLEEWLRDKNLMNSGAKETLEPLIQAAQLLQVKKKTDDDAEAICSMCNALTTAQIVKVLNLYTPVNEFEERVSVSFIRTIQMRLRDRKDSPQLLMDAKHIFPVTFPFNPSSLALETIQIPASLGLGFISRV
compound,measurement,setting,value
Nc1ncnc2c1ncn2[C@@H]1O[C@H](COP(=O)(O)OP(=O)(O)NP(=O)(O)O)[C@@H](O)[C@H]1O [adenylyl imidodiphosphate],NP40-soluble protein abundance,A0A087WXD1|Q96T83; concentration: 1mM,0.971 ± 0.05
same,NP40-soluble protein abundance,A0A087WXD1|Q96T83; concentration: 2mM,0.973 ± 0.015
same,NP40-soluble protein abundance,A0A087WXD1|Q96T83; concentration: 4mM,0.958 ± 0.033
same,NP40-soluble protein abundance,A0A087WXD1|Q96T83; concentration: 6mM,0.948 ± 0.038
same,NP40-soluble protein abundance,A0A087WXD1|Q96T83; concentration: 8mM,0.935 ± 0.027
same,NP40-soluble protein abundance,A0A087WXD1|Q96T83; concentration: 10mM,0.9324 ± 0.0081
same,NP40-soluble protein abundance,[1]; concentration: 1mM,1.9 ± 0.27
same,NP40-soluble protein abundance,[1]; concentration: 2mM,1.97 ± 0.29
same,NP40-soluble protein abundance,[1]; concentration: 4mM,2.07 ± 0.28
same,NP40-soluble protein abundance,[1]; concentration: 6mM,2 ± 0.31
same,NP40-soluble protein abundance,[1]; concentration: 8mM,1.96 ± 0.29
same,NP40-soluble protein abundance,[1]; concentration: 10mM,2.01 ± 0.24
same,NP40-soluble protein abundance,A0A087WYG2|E9PFH7|Q9UPT6; concentration: 1mM,1.01 ± 0.034
same,NP40-soluble protein abundance,A0A087WYG2|E9PFH7|Q9UPT6; concentration: 2mM,1.03 ± 0.025
same,NP40-soluble protein abundance,A0A087WYG2|E9PFH7|Q9UPT6; concentration: 4mM,1.03 ± 0.025
same,NP40-soluble protein abundance,A0A087WYG2|E9PFH7|Q9UPT6; concentration: 6mM,0.988 ± 0.026
same,NP40-soluble protein abundance,A0A087WYG2|E9PFH7|Q9UPT6; concentration: 8mM,0.981 ± 0.022
same,NP40-soluble protein abundance,A0A087WYG2|E9PFH7|Q9UPT6; concentration: 10mM,1 ± 0.023
same,NP40-soluble protein abundance,A0A087WYN9|Q7Z478; concentration: 1mM,1.31 ± 0.067
same,NP40-soluble protein abundance,A0A087WYN9|Q7Z478; concentration: 2mM,1.49 ± 0.079
same,NP40-soluble protein abundance,A0A087WYN9|Q7Z478; concentration: 4mM,1.73 ± 0.18
same,NP40-soluble protein abundance,A0A087WYN9|Q7Z478; concentration: 6mM,1.9 ± 0.22
same,NP40-soluble protein abundance,A0A087WYN9|Q7Z478; concentration: 8mM,2.01 ± 0.24
same,NP40-soluble protein abundance,A0A087WYN9|Q7Z478; concentration: 10mM,2.1 ± 0.29
same,NP40-soluble protein abundance,A0A087WZ62; concentration: 1mM,0.976 ± 0.026
same,NP40-soluble protein abundance,A0A087WZ62; concentration: 2mM,0.963 ± 0.027
same,NP40-soluble protein abundance,A0A087WZ62; concentration: 4mM,0.931 ± 0.022
